Experimental data as given in PubChem BioAssay AID686964 (The Scripps Research Institute Molecular Screening Center, 2013).
Hit rate of the full screen: of about 370,000 compounds, about 1,100 (0.3%) were called active. The list comes from a sample in which actives are over-represented; it also holds similar structures and randomly drawn compounds. Unmarked numbers belong to inactive results. No stated cut-off is given here; in the data, active means inhibition above about 13%; inactive means the rest.

Biological target: Methyl-CpG-binding domain protein 2 (Homo sapiens) (UniProt Q9UBB5)
Sequence (Q9UBB5 whole entry, looked up, the tested form may be a part): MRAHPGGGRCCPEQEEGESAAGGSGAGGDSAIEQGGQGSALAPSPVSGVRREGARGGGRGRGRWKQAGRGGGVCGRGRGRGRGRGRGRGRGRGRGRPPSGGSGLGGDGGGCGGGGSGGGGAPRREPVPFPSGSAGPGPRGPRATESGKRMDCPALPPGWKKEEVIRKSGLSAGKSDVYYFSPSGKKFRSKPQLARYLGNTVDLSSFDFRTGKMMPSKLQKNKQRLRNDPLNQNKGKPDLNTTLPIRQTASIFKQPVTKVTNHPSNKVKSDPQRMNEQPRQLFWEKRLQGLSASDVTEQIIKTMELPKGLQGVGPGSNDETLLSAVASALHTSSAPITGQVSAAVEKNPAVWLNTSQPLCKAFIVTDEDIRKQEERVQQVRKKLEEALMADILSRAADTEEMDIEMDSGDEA
Experiment: MBD2-DBD methyl-oligonucleotide interaction blockers – biochemical, TR-FRET, DNA-binding domain, human, primary screen (AID 686964)
Conditions: MBD2 binding to methylated oligonucleotide, at 4.4 µM, stronger effect = higher value

SMILES | inhibition
Cc1nc(CNc2ncnc3ccc(-c4ccc5c(c4)OCO5)cc23)cs1 | -2.98%
COC(=O)CN1C(=O)N/C(=C/c2ccc(OC)c(C)c2OC)C1=O | -3.97%
C=CCN(Cc1ccc2c(c1)OCO2)C(C#CC1CC1)C(C)(C)C (stereo not given) | 3.04%
COc1cccc2c1C(=O)c1c(O)c3c(c(O)c1C2=O)CC(O)(C(C)=NNC(=O)c1ccc(Cl)c(Cl)c1)CC3OC1CC(N)C(O)C(C)O1 (stereo not given) | 111% (active)
O=C(c1c[nH]c2ccccc12)N1CCC(Oc2cccnc2)CC1 | -6.13%
CCCCCCCCN1C(=O)[C@@H](CC(=O)NCc2ccccc2)C[C@@]2(C(=O)OC)C1=C[C@H](C(C)(C)C)O[C@@H]2C | 3.75%
CCOC(=O)c1ccn(-c2nc(-c3ccco3)cc(C(F)(F)F)n2)n1 | 1.89%
COc1ccc(-c2nnc(SCC(=O)c3ccc4c(c3)OCCO4)o2)cc1 | -3.62%
Cc1cc(C(=O)OCC(=O)Nc2nccs2)c2ccccc2n1 | 8.33%
CC(C)C(=O)N1CCC2(CC1)Oc1ccc(F)cc1C(=O)C21CC(c2ccccc2)=NO1 (stereo not given) | -4.91%
CCCCC(=O)N[C@@H]1CC[C@@]23CCCN2C(=O)CCC[C@H]3[C@H]1C | -0.72%
CCOc1ccc(N(CC(=O)NCCc2ccc(F)cc2)S(=O)(=O)c2ccccc2)cc1 | 4.6%
CCOC(=O)N1CCN(C(=O)C[C@H]2C[C@@]3(C(=O)OC)C(=C[C@H](C4CCCC4)O[C@@H]3C)N(Cc3ccccc3)C2=O)CC1 | -8.2%
CC(=O)N1C[C@@H](CO)[C@@H](N(C)C(=O)C(C)(C)C)C[C@H]1c1ccccc1Br | 2.89%
Cc1ccc(C(=O)Nc2ccc3c(c2)OCO3)cc1S(=O)(=O)N1CCCCC1 | 13.4% (active)
Cc1ccc(CNC(=O)CC(NC(=O)c2ccccc2)c2ccccc2)cc1 (stereo not given) | -3.58%
CCOC(=O)CCP(=O)(O)C(O)(c1ccccc1)c1ccccc1 | 28.3% (active)
O=C(NCCO)C(=O)NCC(c1ccc2c(c1)OCO2)N1CCN(c2ccc(F)cc2)CC1 (stereo not given) | 0.87%
CN1[C@H](Cc2ccccc2)COc2cccc(N3CCSCC3)c2S1(=O)=O | 3.96%
C=CC1=C(C(=O)O)N2C(=O)[C@@H](NC(=O)/C(=N\OCC(=O)O)c3csc(N)n3)[C@H]2SC1 | 52.4% (active)
CC(=O)N1CCc2cc(S(=O)(=O)NCCC(=O)N3CCCC3)ccc21 | 0.46%
CNC(=O)C[C@H]1C(=O)N(Cc2ccccc2)C[C@@H]1CSC | 3.38%
Cc1cc(Cl)ccc1N1C(=O)CC(SCCC(=O)O)C1=O (stereo not given) | 2.13%
CCOc1cc(N2CCOCC2)c(OCC)cc1NC(=O)c1cc(C)nc2ccccc12 | 13.2% (active)
COCCNC(=O)Nc1ccc2nc(-c3ccco3)c(-c3ccco3)nc2c1 | 53.7% (active)
COc1cc(NC(=O)C2CCCN(S(=O)(=O)c3ccc(C(C)(C)C)cc3)C2)cc(OC)c1 (stereo not given) | -0.54%
COC(=O)c1ccc2nc(-c3ccc(Cl)cc3)c(Cc3cccc(F)c3)n2c1 | 2.68%
CSc1ncccc1C(=O)N1CCCC(Nc2ccc(F)c(F)c2)C1 (stereo not given) | 2.81%
COC(=O)c1cc2c(c3c4ccccc4n(S(=O)(=O)c4cccc(C)c4)c13)C(=O)N(Cc1ccccc1)C2 | 0.83%
C=C(C)C#CC(Cc1ccccc1)NCC1CC1 (stereo not given) | -0.24%
